Shown are actives, neighbours in structure and some others; about 8.2% of the full set was active somewhere.
KB-3-1 cytotox: qHTS assay for MDR1-selective chemotherapeutics: Primary screen using the parental adenocarcinoma cell KB-3-1; Potency, µM (titrated, usually from 46.1 µM), hits mostly cytotoxic; KB-3-1 viability, CellTiter-Glo ATP luminescence, 72 h; actives 1.4% (n = 400,000); also: nearly all actives have a fitted effect of over 60% in size
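Viability of parental KB-3-1 cells, measured by CellTiter-Glo luminescence, followed a 72 h incubation at 37 °C with pinned compounds in phenol-red-free DMEM containing 10% FBS.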
SW480 rerep: A quantitative high throughput screen for small molecules that induce DNA re-replication in SW480 colon adenocarcinoma cells; SW480 DNA re-replication, Hoechst DNA content imaging, 48 h; AID 624297, 2012; actives 1.8% (n = 340,000); Potency, µM (highest dose often 46.1 µM), hits mostly activators; also: nearly all actives have a fitted effect of over 55% in size
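First, 250 cells per well were seeded. Next, compound or vehicle (23 nL) was pinned in, plates sat 48 hr at 37 C. Finally Hoechst was added for 40 min before fluorescence scanning.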
MCF10A rerep: A quantitative high throughput screen for small molecules that induce DNA re-replication in MCF 10a normal breast cells; MCF 10A DNA re-replication, Hoechst nuclear intensity, 48 h; Potency, µM (top dose mostly 46.1 µM), most hits filed as activators; actives 2.9% (n = 350,000); AID 624296, 2012; also: nearly all actives have a fitted effect of over 50% in size
ELG1 repair inh: qHTS screen for small molecules that inhibit ELG1-dependent DNA repair in human embryonic kidney (HEK293T) cells expressing luciferase-tagged ELG1. actives 2.3% (n = 330,000). HEK293T ELG1-luciferase reporter, luminescence, 16 h; DNA damage induced by 5-fluorouridine. Potency, µM (top dose mostly 46.1 µM), most hits filed as inhibitors. AID 504467, 2011; also: nearly all actives have a fitted effect of over 55% in size
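Luminescence from the luciferase reporter, measured 30 min after ONE-Glo reagent at room temperature, was the read-out. Beforehand, 2,000 cells per well were exposed for 16 hr at 37 °C to 5-fluorouridine together with compound or vehicle.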
KB-V1 cytotox: qHTS assay for MDR1-selective chemotherapeutics: Primary screen using the drug-selected MDR subline cells KB-V1; KB-V1 MDR cells viability, CellTiter-Glo, 72 h; AID 1347076, 2019; actives 3.4% (n = 400,000); Potency, µM (highest dose often 46.1 µM), hits mostly cytotoxic; also: nearly all actives have a fitted effect of over 60% in size
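KB-V1, DMEM (no phenol red) + 10% FBS; cpd pin-transferred, titration series; 72 h, 37 degrees C; CellTiter-Glo, luminescence. Data normalized, curve-fit.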
Of the large screens only hits and unclear results are named; the others gave an inactive call. Calls follow the shape of the dose curve; as a rule, active = well fitted curve in the direction sought with a large enough effect; inconclusive = small, poorly fitted or top-dose-only effect, or another doubt; inactive = no such curve, though single readings can be large; an effect the other way counts as inactive or inconclusive.

C/C(=N\N=C1\NC(=O)C(Cc2ccccc2)S1)c1ccccc1 (centres undefined)	MCF10A rerep inconclusive
CCN(CCNC(=O)CS(=O)(=O)Cc1nc(-c2cccc(OC)c2)oc1C)c1ccccc1	MCF10A rerep inconclusive, ELG1 repair inh 18µM, KB-V1 cytotox inconclusive
CC(=O)Nc1ccc(/C=C/c2ccnc3ccccc23)cc1[N+](=O)[O-]	KB-3-1 cytotox inconclusive (no result: SW480 rerep, MCF10A rerep, ELG1 repair inh)
O=C(NCc1ccccc1)C(c1ccc(F)cc1)N(Cc1cccs1)C(=O)c1cnccn1 (centres undefined)	ELG1 repair inh 13µM
COc1ccc(/C=N/n2cc(-c3ccc(OC)cc3)nc2N)cc1	SW480 rerep inconclusive
CCOC(=O)/C=c1/s/c(=C/c2ccc3cc(OC)ccc3c2)c(=O)n1CC(=O)NCc1ccc2c(c1)OCO2	KB-3-1 cytotox inconclusive, SW480 rerep inconclusive, MCF10A rerep 1.5µM (no result: ELG1 repair inh)
Cc1ccc2nc(Cl)c(/C=N/NC(=O)[C@H]3C[C@@H]3c3ccccc3)cc2c1	SW480 rerep inconclusive, MCF10A rerep 8.2µM
C[C@H](CO)N1C[C@H](C)[C@@H](CN(C)S(=O)(=O)c2cccs2)Oc2ccc(NS(=O)(=O)c3ccc(F)cc3)cc2C1=O	ELG1 repair inh 6.5µM
COc1ccc(-c2c3c(=O)n(C)c(=O)n(C)c3cn2Cc2ccccn2)cc1	SW480 rerep inconclusive, MCF10A rerep 18µM
O=C(COc1ccc(Cl)cc1)NCC(c1ccco1)S(=O)(=O)c1ccc(F)cc1 (centres undefined)	none (no result: SW480 rerep, MCF10A rerep, ELG1 repair inh)
COc1ccc2[nH]c(=S)[nH]c2c1	none
COc1ccc(CNC(=O)c2noc3c2CCCCC3)cc1	ELG1 repair inh inconclusive
N#Cc1ccccc1NC(=O)c1cnc(N2CCOCC2)c2ccccc12	none (no result: SW480 rerep, MCF10A rerep, ELG1 repair inh)
CC(C)C(=O)Nc1nc2cc3c(cc2s1)OCO3	ELG1 repair inh inconclusive
O=C(CSc1nnc(CNC(=O)c2ccco2)o1)Nc1ccc(Br)cc1	MCF10A rerep inconclusive
CCOc1ccc(C(=O)COC(=O)CNC(=O)C2CCCCC2)cc1	KB-3-1 cytotox inconclusive, KB-V1 cytotox inconclusive
Cc1ccc(OCCn2nnc3sc4c(c3c2=O)CCC(C(C)(C)C)C4)cc1 (centres undefined)	none (no result: SW480 rerep, MCF10A rerep, ELG1 repair inh)
O=C(Nc1ccccn1)c1ccc2c(c1)S(=O)(=O)c1ccccc1C2=O	ELG1 repair inh inconclusive
CNc1ccc(N=Nc2cccc3ncccc23)cc1	none (no result: ELG1 repair inh)
COc1cc(OC)c(NS(=O)(=O)c2ccc3c(c2)NC(=O)CO3)cc1Cl	none
O=C(Oc1ccc(Cl)c2cccnc12)N1CCOCC1	none
CN(C)c1ccc(CNC(=O)C2CCN(S(=O)(=O)c3ccc4[nH]c(=O)ccc4c3)CC2)cc1	KB-V1 cytotox inconclusive (no result: SW480 rerep, MCF10A rerep, ELG1 repair inh)
CC1(C(=O)Nc2cccc3cccnc23)CCN1C(=O)CC1CC1 (centres undefined)	none (no result: SW480 rerep, MCF10A rerep, ELG1 repair inh)
Cc1cc(C)cc(N(C(=O)c2nsc(Cl)c2Cl)C(C(=O)NC2CCCC2)c2ccc(O)cc2)c1 (centres undefined)	SW480 rerep inconclusive, MCF10A rerep inconclusive, KB-V1 cytotox 18µM
CCN1CCN(c2nc3c(C)cccn3c(=O)c2/C=C(\C#N)C(=O)NC)CC1	MCF10A rerep 5.8µM
CCOC(=O)N1CCN(C(=O)c2cnn3c(C)c(Cc4ccc(C)cc4)c(C)nc23)CC1	ELG1 repair inh inconclusive, KB-V1 cytotox 3.7µM
COc1ccc(OCc2nnc3n2N=C(c2ccccc2)CS3)cc1	none (no result: SW480 rerep, MCF10A rerep, ELG1 repair inh)
CC(C)CC1(C)NC(=O)N(CC(=O)Nc2ccccc2Br)C1=O (centres undefined)	none
COC(=O)[C@@]12C[C@@H](CC(=O)N3CCN(C(=O)C4CC4)CC3)C(=O)N(Cc3cccc4ccccc34)C1=CCC(C)(C)C2	KB-V1 cytotox inconclusive (no result: SW480 rerep, MCF10A rerep, ELG1 repair inh)
Cc1cccc(C)c1NC(=O)CN1CCCCCC1	none (no result: KB-3-1 cytotox, ELG1 repair inh, KB-V1 cytotox)
CC(=O)c1sc(N/N=C2\CC3CCC2(C)C3(C)C)nc1C (centres undefined)	MCF10A rerep 20.6µM, KB-V1 cytotox inconclusive
Cc1cc2c(n1-c1ccc(C(=O)NCc3ccccc3Cl)cc1)CCCC2	none (no result: SW480 rerep, MCF10A rerep, ELG1 repair inh)
CCCc1nnc(SCC(=O)Nc2nnc(CC)s2)n1CC1CCCO1 (centres undefined)	none
O=C(Nc1cccc(-c2nnc(-c3ccco3)o2)c1)C(c1ccccc1)c1ccccc1	ELG1 repair inh 13µM, KB-V1 cytotox inconclusive
CC(C)OCCCn1c(=NC(=O)c2cccs2)c(C#N)cc2c(=O)n3ccccc3nc21	SW480 rerep 20.6µM, MCF10A rerep 11.6µM, ELG1 repair inh inconclusive, KB-V1 cytotox inconclusive
Cc1c(C(=O)Nc2ccc3nc(N4CCOCC4)sc3c2)oc2ccccc12	KB-3-1 cytotox inconclusive, SW480 rerep inconclusive, MCF10A rerep inconclusive, ELG1 repair inh 11µM, KB-V1 cytotox inconclusive
O=[N+]([O-])c1ccc(CN2CCCCCC2)cc1	none
N#CCc1ccc(NC(=O)/C=C/c2ccc([N+](=O)[O-])o2)cc1	KB-3-1 cytotox 5.2µM, SW480 rerep inconclusive, MCF10A rerep 16µM, ELG1 repair inh inconclusive, KB-V1 cytotox inconclusive
CC1CCN(C(=O)CSc2nnc3c(n2)[nH]c2ccccc23)CC1	KB-3-1 cytotox inconclusive, KB-V1 cytotox 16µM
CC(C)(C)NC(=O)NC(=O)CN1CCN(S(=O)(=O)c2ccc3c(c2)OCCO3)CC1	SW480 rerep inconclusive, KB-V1 cytotox inconclusive
Cn1nc(-c2ccccc2)c(C(O)c2ccc(Cl)cc2)c1Cl (centres undefined)	none
N#Cc1c(N2CCCC(O)C2)nc(N)c2c(N)nc3c(c12)CC(=O)N3C12CC3CC(CC(C3)C1)C2 (centres undefined)	KB-3-1 cytotox 4.1µM, SW480 rerep 4.6µM, MCF10A rerep inconclusive, ELG1 repair inh inconclusive, KB-V1 cytotox 15µM
O=[N+]([O-])c1ccc(N/N=C/c2sc(N3CCOCC3)nc2-c2ccccc2)c(S(=O)(=O)Nc2ccccc2Cl)c1	KB-3-1 cytotox 9.2µM, SW480 rerep 13µM, ELG1 repair inh inconclusive, KB-V1 cytotox inconclusive
C=C1CC2C3C=C(C)C4=CC(=O)CCC4(C)C3CCC2(C)[C@@]1(OC(C)=O)C(C)=O (some centres undefined)	none (no result: KB-3-1 cytotox, ELG1 repair inh, KB-V1 cytotox)
CCCCn1c(CN2CCN(C(=O)OCC)CC2)nc2c1c(=O)n(C)c(=O)n2C	KB-3-1 cytotox inconclusive, ELG1 repair inh inconclusive, KB-V1 cytotox 13µM
CCOC(=O)CNc1nc(C(C)(C)C)nc2c1nnn2Cc1ccccc1Cl	KB-3-1 cytotox inconclusive, MCF10A rerep inconclusive, ELG1 repair inh inconclusive, KB-V1 cytotox 5.8µM
CSc1cc(-c2ccc(Cl)cc2)c(C(=O)NN)s1	KB-3-1 cytotox inconclusive, SW480 rerep inconclusive, MCF10A rerep inconclusive, KB-V1 cytotox 8.2µM
Cc1ccc(Cn2nnc3c(=O)n(CC(=O)NCc4ccco4)cnc32)cc1	KB-3-1 cytotox 23.1µM, SW480 rerep inconclusive, MCF10A rerep inconclusive, ELG1 repair inh inconclusive, KB-V1 cytotox inconclusive
Cc1cc(C(=O)c2ccccc2)c(NC(=O)CCl)s1	KB-3-1 cytotox inconclusive, SW480 rerep inconclusive, MCF10A rerep inconclusive
Cc1ccc(CN2CCN(/N=C/c3cccn3C)CC2)c(C)c1	ELG1 repair inh inconclusive
CC1=CN2C(=N)/C(=C/c3ccc([N+](=O)[O-])o3)C(=O)N=C2S1	SW480 rerep 16µM, MCF10A rerep inconclusive, ELG1 repair inh inconclusive
COC(=O)[C@]12CCCCC=C1N(CCc1ccc(OC)c(OC)c1)C(=O)[C@H](CC(=O)NCc1cccc(C(F)(F)F)c1)C2	KB-3-1 cytotox inconclusive, KB-V1 cytotox 15µM (no result: SW480 rerep, MCF10A rerep, ELG1 repair inh)
